Test [1] has as its system Jurkat. In words: mean cell size (FSC-A) relative to DMSO control (fraction of control); higher = larger cells. The following applies: 48 h. The method, boiled down:
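Jurkat cells seeded at 600 cells/µl were incubated 1 h, then exposed for 48h to the Enzo Screen-Well FDA Approved Drug Library v2.0 at 25µM in 0.9% (v/v) final DMSO. Drugs that cut counts below 20% of controls were diluted 10-fold and retested, down to 25nM. Cell count and mean cell size (forward scatter area) were read on an Accuri C6 flow cytometer, relative to solvent-only controls. Plates held 6-12 controls; values are means of 3 biological replicates.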

Test [2] concerns Jurkat. In words: cell count relative to DMSO control (fraction of control); higher = more cells (less growth inhibition). The following applies: 48 h.

Structures can show the parent of a compound that is named as a salt. ± gives the standard deviation.

In test [1], `Cc1cccc([C@H](C)c2c[nH]cn2)c1C` [Dexmedetomidine·HCl] (concentration: 25 µM) had a mean cell size of 0.942 ± 0.06. Further, in test [2], the cell count was determined as 0.375 ± 0.13.

`CN1CCN(C(=O)O[C@H]2c3nccnc3C(=O)N2c2ccc(Cl)cn2)CC1` [Eszopiclone] (concentration: 25 µM): in test [1], the mean cell size was 1.01 ± 0.025. The compound also had a cell count in test [2] of 0.796 ± 0.072.

Consider `CN1[C@@H]2C[C@@H](OC(=O)[C@H](CO)c3ccccc3)C[C@H]1[C@@H]1O[C@@H]12` [Scopolamine·HBr] (concentration: 25 µM), for which, in test [1], the mean cell size is 1 ± 0.061. The compound further showed a cell count in test [2] of 0.608 ± 0.1.

The compound `COC[C@@H](NC(C)=O)C(=O)NCc1ccccc1` [Lacosamide] (concentration: 25 µM) registered a mean cell size in test [1] of 0.927 ± 0.067. Besides, the cell count in test [2] came out at 0.639 ± 0.031.

As for `CN1C[C@H](C(=O)N[C@]2(C)O[C@@]3(O)[C@@H]4CCCN4C(=O)[C@H](Cc4ccccc4)N3C2=O)C[C@@H]2c3cccc4[nH]cc(c34)C[C@H]21` [Dihydroergotamine Mesylate] (concentration: 25 µM), the mean cell size in test [1] was found to be 1 ± 0.027. This compound gave a cell count in test [2] of 0.297 ± 0.092.

The compound `CC1C=CC=CCCC=CC=CC=CC=CC(OC2OC(C)C(O)C(N)C2O)CC2OC(O)(CC(O)C(O)CCC(O)CC(O)CC(O)CC(=O)OC(C)C(C)C1O)CC(O)C2C(=O)O` (stereo not drawn) [Nystatin] (concentration: 25 µM) registered a mean cell size in test [1] of 0.8944 ± 0.0084. This compound also yielded a cell count in test [2] of 0.729 ± 0.11.

Compound `O=C1Nc2ccc(Cl)cc2C(c2ccccc2Cl)=NC1O` (stereo not drawn) [Lorazepam] (concentration: 25 µM) registered a mean cell size in test [1] of 0.927 ± 0.03. This compound also displayed a cell count in test [2] of 0.912 ± 0.056.

For the compound `Nc1ccncc1` [Dalfampridine (4-Aminopyridine)] (concentration: 25 µM), the mean cell size in test [1] stood at 0.999 ± 0.044. Moreover, the cell count in test [2] came out at 0.646 ± 0.16.

The compound `NCC1(CC(=O)O)CCCCC1` [Gabapentin] (concentration: 25 µM) showed a mean cell size in test [1] of 0.943 ± 0.02. This compound gave a cell count in test [2] of 0.935 ± 0.036.

Consider `O=C1Nc2ccc(Cl)cc2C(c2ccccc2)=NC1O` (stereo not drawn) [Oxazepam] (concentration: 25 µM), for which, in test [1], the mean cell size was 0.938 ± 0.029. Also, the cell count in test [2] came to 0.645 ± 0.05.

As to `CN(C)C(=O)Oc1ccc[n+](C)c1` [Pyridostigmine Bromide] (concentration: 25 µM), the mean cell size in test [1] was found to be 0.986 ± 0.027. The cell count in test [2] came to 0.651 ± 0.11.

Regarding `N.N.[Cl][Pt][Cl]` [Cisplatin (Cis-Diamineplatinum(Ii) Dichloride )] (concentration: 25 µM), in test [1], the mean cell size came to 1.043 ± 0.0024. For the same compound, the cell count in test [2] came out at 0.895 ± 0.045.

In the case of `CC(C)c1cccc(C(C)C)c1O` [Propofol] (concentration: 25 µM), in test [1], the mean cell size turned out to be 0.972 ± 0.025. This compound had a cell count in test [2] of 1.11 ± 0.027.

In turn, `Cc1nnc2n1-c1ccc(Cl)cc1C(c1ccccc1Cl)=NC2` [Triazolam] (concentration: 25 µM) returned a mean cell size in test [1] of 0.935 ± 0.05. The compound further registered a cell count in test [2] of 0.992 ± 0.11.

Compound `CN1C[C@H](C(=O)N[C@]2(C)O[C@@]3(O)[C@@H]4CCCN4C(=O)[C@H](Cc4ccccc4)N3C2=O)C=C2c3cccc4[nH]cc(c34)C[C@H]21` [Ergotamine Tartrate] (concentration: 25 µM) returned a mean cell size in test [1] of 1.07 ± 0.054. The cell count in test [2] is 0.745 ± 0.057.

`CC1(C)C(C=C(Cl)Cl)C1C(=O)OCc1cccc(Oc2ccccc2)c1` (stereo not drawn) [Permethrin] (concentration: 25 µM) gave a mean cell size in test [1] of 1.03 ± 0.068. This compound yielded a cell count in test [2] of 1.05 ± 0.08.

`Cl[C@H]1[C@H](Cl)[C@@H](Cl)[C@@H](Cl)[C@H](Cl)[C@H]1Cl` [Lindane] (concentration: 25 µM): the mean cell size in test [1] is 0.981 ± 0.037. Moreover, the cell count in test [2] was 0.667 ± 0.091.

In turn, `CC(O)(CS(=O)(=O)c1ccc(F)cc1)C(=O)Nc1ccc(C#N)c(C(F)(F)F)c1` (stereo not drawn) [Bicalutamide] (concentration: 25 µM) yielded a mean cell size in test [1] of 0.973 ± 0.027. In test [2], the cell count came out at 0.836 ± 0.064.

`NC(=O)C[S+]([O-])C(c1ccccc1)c1ccccc1` (stereo not drawn) [Modafinil (Schedule Iv)] (concentration: 25 µM) yielded a mean cell size in test [1] of 0.968 ± 0.014. Moreover, in test [2], the cell count is 0.807 ± 0.05.

The compound `CC(C)C[C@H](CN)CC(=O)O` [Pregabalin] (concentration: 25 µM) came in with a mean cell size in test [1] of 1.03 ± 0.02. This compound showed a cell count in test [2] of 0.592 ± 0.12.

Compound `N[C@@H](Cc1ccc(N(CCCl)CCCl)cc1)C(=O)O` [Melphalan] (concentration: 250 nM) had a mean cell size in test [1] of 1.02 ± 0.022. Further, the cell count in test [2] is 0.46 ± 0.08.

On to `O=[N+]([O-])O[C@H]1CO[C@H]2[C@@H]1OC[C@H]2O[N+](=O)[O-]` [Isosorbide Dinitrate] (concentration: 25 µM), for which the mean cell size in test [1] was 0.945 ± 0.023. This compound gave a cell count in test [2] of 1.04 ± 0.081.

For `CCN(C(C)=O)c1cccc(-c2ccnc3c(C#N)cnn23)c1` [Zaleplon] (concentration: 25 µM), the mean cell size in test [1] was found to be 1 ± 0.059. In test [2], this compound returned a cell count of 0.664 ± 0.14.

In test [1], `C[N+]1(C)CCCC(OC(=O)C(O)(c2ccccc2)c2ccccc2)C1` (stereo not drawn) [Mepenzolate Bromide] (concentration: 25 µM) registered a mean cell size of 0.91 ± 0.039. In test [2], this compound yielded a cell count of 1.15 ± 0.042.

The values above are taken from the supplement of paper PMC4709259.
